In the antibiotic and cytotoxicity screens of Wong et al. (2023) one finds cytotoxicity call data, which are given here for 19 molecules.

The structures appear in SMILES notation. In all, about 39,000 compounds went through this assay and about 1,500 (3.8%) were called active. The list comes from a sample in which actives are over-represented; it also holds similar structures and randomly drawn compounds.

This assay concerns HSkMC (human skeletal muscle cells). The assay can be described thus: cytotoxicity call (relative viability < 0.9). To be noted: 10 µM.
On to `COc1ccccc1NC(=O)N(C)C[C@H]1OCc2ccccc2-c2c(n(C)c3ccccc23)C(=O)N([C@H](C)CO)C[C@H]1C`, for which the cytotoxicity call was “inactive”. The result for `C[C@@H]1CCCCO[C@@H](CN(C)Cc2ccc(C(=O)Nc3ccccc3N)cc2)[C@@H](C)CN([C@H](C)CO)C(=O)c2cc(NC(=O)Nc3cccc4ccccc34)ccc2O1` reads “inactive”; that for `C[C@H](CO)N1C[C@H](C)[C@H](CN(C)Cc2ccncc2)Oc2ccc(NC(=O)Nc3cccc4ccccc34)cc2CC1=O`, “active”.

As for `Cc1ccc(S(=O)(=O)N(C)C[C@@H]2OCCCC[C@@H](C)Oc3ccc(NS(=O)(=O)c4ccc(F)cc4)cc3C(=O)N([C@H](C)CO)C[C@H]2C)cc1`, the cytotoxicity call is “active”. As for `C[C@H](CO)N1C[C@H](C)[C@@H](CN(C)S(=O)(=O)c2cn(C)cn2)Oc2ccc(NS(=O)(=O)c3ccc(Cl)cc3)cc2CC1=O`, the cytotoxicity call was “inactive”. The result for `C[C@H](CO)N1C[C@H](C)[C@H](CN(C)C(=O)Nc2ccc(C(F)(F)F)cc2)Oc2ccc(NC(=O)Nc3ccc(C(F)(F)F)cc3)cc2CC1=O` reads “active”; that for `Cc1ccc(S(=O)(=O)Nc2ccc3c(c2)CC(=O)N([C@@H](C)CO)C[C@H](C)[C@H](CN(C)Cc2ccc(Oc4ccccc4)cc2)O3)cc1`, “active”.

`COc1ccc(S(=O)(=O)N(C)C[C@H]2Oc3ccc(NC(=O)Cc4ccccc4)cc3C(=O)N([C@@H](C)CO)C[C@@H]2C)cc1`: the cytotoxicity call was “inactive”. The result for `O=C(N[C@@H](c1ccc(-c2ccccc2)cc1)c1cnccn1)C1CCN(Cc2cccc(C(F)(F)F)c2)CC1` reads “inactive”; that for `COc1ccc(-c2cnc3c(c2)C(=O)N([C@@H](C)CO)C[C@@H](C)[C@@H](CN(C)C(=O)C2CCOCC2)O3)cc1`, “inactive”; that for `CC1=C(C)C(=O)C(C(CCCCCC(=O)O)c2ccccc2)=C(C)C1=O` (stereo unspecified), “inactive”. For `C[C@@H]1CN([C@@H](C)CO)C(=O)Cc2cc(NC(=O)Nc3ccccc3)ccc2O[C@@H]1CN(C)Cc1ccc(Oc2ccccc2)cc1` the value was “active”; for `Cc1ccc(S(=O)(=O)Nc2ccc3c(c2)C(=O)N([C@@H](C)CO)C[C@H](C)[C@H](CN(C)Cc2ccc(C(=O)O)cc2)OCCCC[C@H](C)O3)cc1`, “inactive”.

As to `C[C@@H]1CN([C@@H](C)CO)C(=O)c2cccc(NC(=O)Nc3ccc(C(F)(F)F)cc3)c2O[C@@H]1CN(C)Cc1ccc2c(c1)OCO2`, the cytotoxicity call is “inactive”. The result for `C[C@@H]1CN([C@@H](C)CO)C(=O)c2cc(NS(=O)(=O)c3ccc(F)cc3)ccc2O[C@@H](C)CCCCO[C@@H]1CN(C)Cc1ccc(C(F)(F)F)cc1` reads “inactive”; that for `COC(=O)c1ccc(Cn2cc(C(=O)NO)nn2)o1`, “inactive”. For `C[C@H](CO)N1C[C@H](C)[C@@H](CN(C)C(=O)Nc2ccccc2)OCCCC[C@H](C)Oc2ccc(NC(=O)Cc3ccccc3)cc2C1=O` the value was “inactive”; for `C[C@@H]1CN([C@H](C)CO)C(=O)c2cccc(NS(=O)(=O)c3ccc(F)cc3)c2O[C@@H]1CN(C)C(=O)Nc1ccc(C(F)(F)F)cc1`, “inactive”; for `COc1ccc(S(=O)(=O)N(C)C[C@H]2OCc3cnnn3CCCC(=O)N([C@@H](C)CO)C[C@@H]2C)cc1`, “inactive”.
